LMNA splice mod: qHTS Assay for Modulators of Lamin A Splicing. HeLa LMNA splicing GFP/RFP minigene ratio, 48 h. Potency, µM (series often up to 46.1 µM), inactives show at the highest dose ratio change, negative = inhibition, usual class: inhibitors. hit rate 0.01% among 200,000; active means well fitted inhibition curve with a large enough effect in the signal ratio, with a control signal flat, not every such curve was filed as active; inconclusive means small, poorly fitted or top-dose-only effect, or effect the other way, or a change in a side signal; the % refers to the signal ratio; further: on the % scale 0 is the no-effect control and ±100 the full control effect
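Read-out is the ratio of GFP to DsRed2 object intensity, acquired by 488 nm laser-scanning cytometry on HeLa lamin A-EGFP minigene reporter cells. Compound incubation 48 hrs at 37 °C in Opti-MEM with 2% FBS; DMSO 0.5% final.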
ALDH1A1 inh: qHTS Assay for Inhibitors of Aldehyde Dehydrogenase 1 (ALDH1A1) | AID 1030, 2008 | Purified ALDH1A1, NADH fluorescence, propionaldehyde substrate | Potency, µM (top dose mostly 75.3 µM), for the others: at the highest dose activity, negative = inhibition, most hits filed as inhibitors | Aldehyde dehydrogenase 1A1 (Homo sapiens), P00352 | hit rate 7.3% among 220,000;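 further: plate controls were no enzyme wells and a reference inhibitor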
HTT cytoprotect: qHTS Multiplex Assay to Identify Dual Action Probes in a Cell Model of Huntington: Cytoprotection (ATP); PC12 HTT-Q103 induced, cytoprotection, ATP luminescence, 40 h; Potency, µM (doses to about 56.4 µM), without a hit: cytoprotection (ATP increase), actives largely listed as activators; hit rate 0.14% among 230,000; AID 1471, 2008; active means well fitted curve in the direction sought with a large enough effect; inconclusive means small, poorly fitted or top-dose-only effect, or another doubt; inactive means no such curve, though single readings can be large; an effect the other way counts as inactive or inconclusive; further: % of control where 0% means no effect; nearly all actives have a fitted effect of over 45% in size
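Rat PC12, Q103 Htt exon1-GFP fusion, ecdysone promoter; tebufenozide inducer 100 nM final; compound titration; qHTS, 1500 cells/well; ATPlite luminescent read.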
HPGD inh: qHTS Assay for Inhibitors of HPGD (15-Hydroxyprostaglandin Dehydrogenase); 15-hydroxyprostaglandin dehydrogenase [NAD(+)] (Homo sapiens), P15428; purified HPGD, NADH fluorescence kinetic, PGE2 substrate; Potency, µM, for inactives: top-dose activity change, negative = inhibition, usual class: inhibitors; hit rate 4.3% among 150,000; AID 894, 2007; further: on the % scale 0 is the no-effect control and ±100 the full control effect
Target sequence (P15428 whole entry, looked up): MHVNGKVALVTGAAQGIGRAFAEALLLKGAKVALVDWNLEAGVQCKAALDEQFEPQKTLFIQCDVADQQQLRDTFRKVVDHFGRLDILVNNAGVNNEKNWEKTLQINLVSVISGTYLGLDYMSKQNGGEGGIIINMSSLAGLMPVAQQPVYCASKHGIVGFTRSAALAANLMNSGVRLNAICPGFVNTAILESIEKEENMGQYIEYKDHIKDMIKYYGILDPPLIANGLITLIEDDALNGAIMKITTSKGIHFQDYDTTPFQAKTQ
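NADH formation kinetics: reaction with 30 uM PGE2 and 1 mM NAD+ (final), 20 nM enzyme, Tris-HCl pH 8 with Tween 20, after 15 min compound preincubation at room temperature. Fluorescence change, last versus first of five reads.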
HttQ103 aggreg: qHTS Multiplex Assay to Identify Dual Action Probes in a Cell Model of Huntington: Aggregate Formation (GFP); AID 1688, 2009; Potency, µM (series often up to 46.1 µM), inactives show at the top dose activity change, negative = inhibition, actives largely listed as inhibitors; hit rate 1.1% among 220,000; PC12 HttQ103-GFP aggregates, Acumen cytometry, 40 h; active means well fitted curve in the direction sought with a large enough effect; inconclusive means small, poorly fitted or top-dose-only effect, or another doubt; inactive means no such curve, though single readings can be large; an effect the other way counts as inactive or inconclusive; further: on the % scale 0 is the no-effect control and ±100 the full control effect; nearly all actives have a fitted effect of over 60% in size
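Aggregate formation scored by laser-scanning cytometer (488 excitation, 500–530 emission) in lysed PC12 cells expressing Q103-GFP after 100 nM tebufenozide induction; library tested in dose series, with ATPLite reagent added in the multiplex.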
KDM4E inh: qHTS Assay for Inhibitors of Human Jumonji Domain Containing 2E (JMJD2E). Lysine-specific demethylase 4E (Homo sapiens), B2RXH2. JMJD2E catalytic domain, FDH-coupled NADH fluorescence (FDH is formaldehyde dehydrogenase). Potency, µM (doses to about 57.1 µM), without a hit: at the top dose activity change, negative = inhibition, usual class: inhibitors. hit rate 1.6% among 230,000;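 further: 0% = wells with enzyme and -100% = buffer wells without enzyme; nearly all actives have a fitted effect of over 50% in size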
Active calls of the source: *; ? = inconclusive; . = no result shown; [ ] = dose if it differs, or a comment. In the library only some 9.2% were active in any assay of this set; here they are far more common. Unless noted, the call rests on the fitted dose curve; in most records, active means well fitted inhibition curve with a large enough effect (not every such curve was filed as active); inconclusive means small, poorly fitted or top-dose-only effect, or another doubt; inactive means no such curve, though single readings can be large or run the other way. Potency means the concentration at half of the fitted maximal effect.

SMILES	LMNA splice mod	ALDH1A1 inh	HTT cytoprotect	HPGD inh	HttQ103 aggreg	KDM4E inh
CC(=O)N1CCN(CC(=O)Nc2cccc(S(=O)(=O)N3CCCCCC3)c2)CC1	?	-5%	-15%	.	-1%	4%
Cc1c(C(=O)NCc2ccccc2Cl)sc2ncnc(N(C)C3CCCCC3)c12	-10%[46 µM]	.	.	.	.	.
O=C(Cc1ccccc1F)Nc1nc(-c2cccnc2)cs1	.	25µM*	-87%[10 µM]	.	?	2%
Cn1c(=O)oc2cc(S(=O)(=O)NCc3ccncc3)ccc21	?	-4%	-23%[0.074 µM]	-1%	8.9µM*	9%
CCc1ncnc2cc(OC)c(OC)cc12	.	.	-15%	.	-3%	.
Fc1ccc(-c2nnc(-c3ccc(Cl)cc3Cl)o2)cc1	5%	-2%	-75%	-16%	-11%	?
CC1(C)C(=O)C=C[C@]2(C)C1CC(=O)[C@]1(C)C2CC[C@@]2(C)C(c3ccoc3)OC(=O)C3O[C@@]321 (stereo partly drawn)	.	-10%	-149%	-5%	.	-2%
COc1ccc(-c2cn3cccnc3n2)cc1NC(=O)Nc1ccc(Cl)cc1	-8%[46 µM]	.	.	.	.	.
CCCNC(=O)Cn1ncc2c3ccccc3n(CCC)c2c1=O	5%[46 µM]	.	.	.	.	.
CC(O)CO (stereo not drawn)	?	-8%	23%	-7%	9%	.
O=C(COc1ccc(Cl)cc1Cl)NC(=O)N1CCCCC1	10%	4%	-8%	16µM*	?	-3%
CCCCNC(=O)CC1Nc2ccccc2NC1=O (stereo not drawn)	-16%	?	14%[10 µM]	-26%	-7%	?
Cc1ccccc1CN1CCN(CC(=O)NCc2ccc3c(c2)OCO3)C1=O	?	13µM*	-124%	-15%	10%	5%
CC1(C(=O)O)NCCc2cc(O)c(O)cc21 (stereo not drawn)	.	?	-18%	.	.	.
CCCOC(=O)c1ccc(NS(=O)(=O)c2cccs2)cc1	?	?	1%	18µM*	0%	-8%
C/C=C(/C)C#N	.	9%	?	-18%	.	.
Cc1ccccc1Nc1nc(N)nc(COC(=O)c2cccc(S(=O)(=O)N(C)C)c2)n1	6%	-7%	-82%[10 µM]	-8%	?	6%
CN1CCN(c2ccc(Cl)cc2NC(=O)/C=C/c2ccc(F)cc2)CC1	-20%[46 µM]	8%	-47%	.	-1%	-9%
Cc1ccc(C(C)C)c(OCc2nn(CC(=O)c3ccc(OC(F)F)cc3)c3[n+]2CCCCC3)c1	.	2%	-36%[10 µM]	.	0%	-13%
O=C(c1c(F)cccc1F)N1CCN=C1SCc1ccccc1	.	.	4%[10 µM]	.	-4%[9.22 µM]	-2%
CC(C)(C)C(=O)NC(=S)Nc1ccc(F)cc1	?	22µM*	17%[10 µM]	-13%	-6%	4%
O=C(CCN1CCCCC1)c1ccc2c(c1)OCCO2	-19%	0.1µM*	-1%[0.074 µM]	-15%	18%	-4%
Cc1cc(OCc2cc3c(cc2Cl)OCO3)c2c(C)cc(=O)oc2c1	-5%	0.18µM*	2%[10 µM]	.	4%	2%
COC(=O)CCCC(=O)NC(C)c1cnn(-c2ccccc2C)c1C (stereo not drawn)	4%[46 µM]	8%	5%[10 µM]	.	3%[9.22 µM]	-4%
N#C/C(=C\c1ccc(O)c(O)c1)C(=O)NCCCc1ccccc1	?	?	-7%	32µM*	-26%	3.2µM*
O=C(c1ccco1)N1CCC2(CCN(Cc3ccccc3)CC2)CC1	.	18µM*	13%	1%	.	.
Cc1ccc(/C([O-])=C(/C(=S)NCCN2CCOCC2)[n+]2ccccc2)cc1[N+](=O)[O-]	9%[46 µM]	22µM*	2%[10 µM]	.	11%	-4%
CCCn1c(O)c(C=Nc2ccccc2)sc1=S	-4%[46 µM]	14µM*	-1%[10 µM]	.	12%[9.22 µM]	4%
O=[N+]([O-])c1ccc(NC2CCCC2)cc1	?	-3%	-10%[0.074 µM]	-22%	-10%	9%

Screening results from PubChem.
